Several values for one entry are separate records, joined by “and”; a condition that tells them apart may be missing. Identical values can stand only once. Records with an inconclusive call do not appear. A call without a number means that no potency is given here. A structure can be active in one record and inactive in another. Activity calls are given as the source filed them. Unless noted, the call rests on the fitted dose curve.
biological target: Nuclear receptor ROR-gamma (Homo sapiens) (UniProt P51449); assay: qHTS assay to identify small molecule antagonists of the retinoid-related orphan receptor gamma (ROR-gamma) signaling pathway (AID 1159521; active means well fitted inhibition curve with a large enough effect in the repeat runs; further: nearly all actives have a fitted effect of over 50% in size; further: potency means the concentration at half of the fitted maximal effect); conditions: Tet-on RORgamma CHO cells, RORE-luciferase, 16 h; series mostly up to 92.4 µM
In short: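 Tet-on RORγ CHO cells carrying a ROR response element–luciferase reporter were pretreated with compounds for 2 h, then induced with 1 uM (final) doxycycline hyclate for 16 h at 37 C. Antagonism was read as decreased ONE-Glo luminescence.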

Structure (SMILES) | Potency
Nc1nc(N)c2nc(-c3ccccc3)c(N)nc2n1 | inactive
COc1ccc([C@@H]2CC(=O)c3c(O)cc(O[C@@H]4O[C@H](CO[C@@H]5O[C@@H](C)[C@H](O)[C@@H](O)[C@H]5O)[C@@H](O)[C@H](O)[C@H]4O)cc3O2)cc1OC | inactive
CCCN(CCC)C(=O)SCC | inactive
CC/C(C)=N/O | inactive
CC/C=C(\C(=O)N[C@@H]1C(=O)N2C(C(=O)OCOC(=O)C(C)(C)C)=C(COC(N)=O)CS[C@H]12)c1csc(N)n1 | inactive
COC(=O)CCCCC(=O)OC | inactive
C[Si](C)(C)N[Si](C)(C)C | inactive
COC(=O)/C=C\C(=O)OC | inactive
O=C1C(N(CO)C(=O)NCO)N(CO)C(=O)N1CO (stereo not drawn) | inactive
NC(N)=S | inactive
c1cnc2c(c1)ccc1cccnc12 | 1.95 µM (active) and 5.45 µM (active) and 6.11 µM (active)
Nc1cccc(N)n1 | inactive
OCC(CO)(CO)CO | inactive
Oc1ccc(Cc2ccccc2O)cc1 | inactive

tested on: not listed separately; assay: qHTS assay to identify small molecule agonists of the AP-1 signaling pathway - cell viability counter screen (AID 1159525); conditions: ME-180 AP-1-bla cells viability, ATP luminescence, 5 h; series mostly up to 76.8 µM; further: nearly all actives have a fitted effect of over 55% in size; further: potency means the concentration at half of the fitted maximal effect
In short: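 Same-well cytotoxicity counter screen of the Tox21 10K library in ME-180 cells. The readout is ATP-dependent luminescence after 5 h compound treatment. Data are normalised to DMSO and tetra n-octyl ammonium bromide controls.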

Structure (SMILES) | Potency
CC1=CC(=O)CC(C)(C)C1 | 25.3 µM (active) and inactive
Clc1cccc(Cl)c1NC1=NCCN1 | inactive
CC1(C)C(=O)N(Cl)C(=O)N1Cl | inactive
CCCCCCCC(=O)O | inactive
O=C1O[C@H]([C@H](O)CO)C(O)=C1O | inactive
CS(=O)(=O)c1ccc(Cl)cc1 | inactive
OB(O)O | inactive
CC(=O)OCc1ccc2c(c1)OCO2 | inactive
CCCCCCCCCCCCCC(=O)O | inactive
CC1(C)[C@@H](O[C@H]2O[C@H](C(=O)O)[C@@H](O)[C@H](O)[C@H]2O[C@@H]2O[C@H](C(=O)O)[C@@H](O)[C@H](O)[C@H]2O)CC[C@]2(C)[C@H]3C(=O)C=C4[C@@H]5C[C@@](C)(C(=O)O)CC[C@]5(C)CC[C@@]4(C)[C@]3(C)CC[C@@H]12 | inactive
Cc1ccncc1 | inactive
O=Cc1ccc(CO)o1 | inactive
CC(=O)Nc1ccc(CC(=O)O)cc1 | inactive
COc1cc(NC(=O)CC(C)=O)c(OC)cc1Cl | inactive
CC(COCC(C)OC(=O)c1ccccc1)OC(=O)c1ccccc1 (stereo not drawn) | inactive
CC(C)c1ccc(C(C)C)cc1 | inactive
CCN(CC)CCNC(=O)c1ccc(N)cc1 | inactive
O=C(NCC1CCCCN1)c1cc(OCC(F)(F)F)ccc1OCC(F)(F)F (stereo not drawn) | inactive
C[n+]1ccn(CCO)c1 | inactive

Structure (SMILES) | Potency
C=CC(=O)NCOCCCC | inactive
O=[N+]([O-])c1cc(C(F)(F)F)ccc1Cl | inactive
CCCCC(=O)O | inactive
C1CCCNCC1 | inactive
COc1ccc2cc3[n+](cc2c1OC)CCc1cc2c(cc1-3)OCO2 | inactive
Nc1nc(N)c2nc(-c3ccccc3)c(N)nc2n1 | inactive
COc1ccc([C@@H]2CC(=O)c3c(O)cc(O[C@@H]4O[C@H](CO[C@@H]5O[C@@H](C)[C@H](O)[C@@H](O)[C@H]5O)[C@@H](O)[C@H](O)[C@H]4O)cc3O2)cc1OC | inactive
CCCN(CCC)C(=O)SCC | inactive
CC/C(C)=N/O | inactive
CC/C=C(\C(=O)N[C@@H]1C(=O)N2C(C(=O)OCOC(=O)C(C)(C)C)=C(COC(N)=O)CS[C@H]12)c1csc(N)n1 | inactive
COC(=O)CCCCC(=O)OC | inactive
C[Si](C)(C)N[Si](C)(C)C | inactive
COC(=O)/C=C\C(=O)OC | inactive
O=C1C(N(CO)C(=O)NCO)N(CO)C(=O)N1CO (stereo not drawn) | inactive
NC(N)=S | inactive
c1cnc2c(c1)ccc1cccnc12 | inactive
Nc1cccc(N)n1 | inactive
OCC(CO)(CO)CO | inactive
Oc1ccc(Cc2ccccc2O)cc1 | inactive

tested on: not listed separately; assay: qHTS assay to identify small molecule agonists of the AP-1 signaling pathway (AID 1159526); conditions: ME-180 (cervical carcinoma) AP-1-bla reporter, beta-lactamase FRET ratio, 5 h; series mostly up to 76.8 µM

Structure (SMILES) | outcome
CC1=CC(=O)CC(C)(C)C1 | inactive
Clc1cccc(Cl)c1NC1=NCCN1 | inactive
CC1(C)C(=O)N(Cl)C(=O)N1Cl | inactive
CCCCCCCC(=O)O | inactive
O=C1O[C@H]([C@H](O)CO)C(O)=C1O | inactive
CS(=O)(=O)c1ccc(Cl)cc1 | inactive
OB(O)O | inactive
CC(=O)OCc1ccc2c(c1)OCO2 | inactive
CCCCCCCCCCCCCC(=O)O | inactive
CC1(C)[C@@H](O[C@H]2O[C@H](C(=O)O)[C@@H](O)[C@H](O)[C@H]2O[C@@H]2O[C@H](C(=O)O)[C@@H](O)[C@H](O)[C@H]2O)CC[C@]2(C)[C@H]3C(=O)C=C4[C@@H]5C[C@@](C)(C(=O)O)CC[C@]5(C)CC[C@@]4(C)[C@]3(C)CC[C@@H]12 | inactive
Cc1ccncc1 | inactive
O=Cc1ccc(CO)o1 | inactive
CC(=O)Nc1ccc(CC(=O)O)cc1 | inactive
COc1cc(NC(=O)CC(C)=O)c(OC)cc1Cl | inactive
CC(COCC(C)OC(=O)c1ccccc1)OC(=O)c1ccccc1 (stereo not drawn) | inactive
CC(C)c1ccc(C(C)C)cc1 | inactive
CCN(CC)CCNC(=O)c1ccc(N)cc1 | inactive
O=C(NCC1CCCCN1)c1cc(OCC(F)(F)F)ccc1OCC(F)(F)F (stereo not drawn) | inactive

Structure (SMILES) | outcome
C[n+]1ccn(CCO)c1 | inactive
C=CC(=O)NCOCCCC | inactive
O=[N+]([O-])c1cc(C(F)(F)F)ccc1Cl | inactive
CCCCC(=O)O | inactive
C1CCCNCC1 | inactive
COc1ccc2cc3[n+](cc2c1OC)CCc1cc2c(cc1-3)OCO2 | inactive
COc1ccc([C@@H]2CC(=O)c3c(O)cc(O[C@@H]4O[C@H](CO[C@@H]5O[C@@H](C)[C@H](O)[C@@H](O)[C@H]5O)[C@@H](O)[C@H](O)[C@H]4O)cc3O2)cc1OC | inactive
CCCN(CCC)C(=O)SCC | inactive
CC/C(C)=N/O | inactive
CC/C=C(\C(=O)N[C@@H]1C(=O)N2C(C(=O)OCOC(=O)C(C)(C)C)=C(COC(N)=O)CS[C@H]12)c1csc(N)n1 | inactive
COC(=O)CCCCC(=O)OC | inactive
C[Si](C)(C)N[Si](C)(C)C | inactive
COC(=O)/C=C\C(=O)OC | inactive
O=C1C(N(CO)C(=O)NCO)N(CO)C(=O)N1CO (stereo not drawn) | inactive
NC(N)=S | inactive
Nc1cccc(N)n1 | inactive
OCC(CO)(CO)CO | inactive
Oc1ccc(Cc2ccccc2O)cc1 | inactive

Source: PubChem BioAssay (Tox21)
